Assay results: PubChem BioAssay (Tox21)
Results filed as inconclusive are left out. Where a call stands in place of a potency, no number is given. Values without a mark were called inactive. Activity calls are given as the source filed them. The call rests on the fitted dose curve; in most records, active means well fitted activation curve with a large enough effect in the signal ratio in the repeat runs (not every such curve was filed as active); inconclusive means weak or mixed curves, or effect the other way; inactive means flat fitted curve, though single readings scatter; the % refers to the signal ratio.
Potency means the concentration at half of the fitted maximal effect.

Assay: qHTS assay to identify small molecule agonists of the endoplasmic reticulum stress response signaling pathway (AID 1159516)
Settings: ESRE-bla HeLa, ER stress beta-lactamase reporter, 5 h; series mostly up to 61 µM
Source text: National Center for Advancing Translational Sciences [NCATS]
NIH Chemical Genomics Center [NCGC]
U.S. Environmental Protection Agency [EPA]
National Institutes of Environmental Health Sciences [NIEHS]
National Toxicology Program [NTP]
U.S. Food and Drug Administration [FDA]
Endoplasmic Reticulum (ER) plays an important role in cellular signaling, protein folding/maturation, stress response, lipid biosynthesis, calcium storage and release etc. Under stress conditions, proteins in ER misfold or unfold, and leading to the expression of ER stress responsive genes. ER stress has been associated with a variety of pathophysiological conditions such as cancer, inflammation, neurodegenerative diseases, diabetes, ischemic heart disease etc. To identify the compounds that induce ER stress response, an ER stress reporter cell line, CellSensor ESRE-bla HeLa (Life Technologies, Carlsbad, CA) containing a beta-lactamase reporter gene under control of the Endoplasmic reticulum Stress Response Element (ESRE) was used to screen Tox21 10K compound library.
Tox21 Assay Protocol Summary:
ESRE-bla HeLa cells were dispensed at 1,500 cells/6 uL of assay medium per well into black wall/clear-bottom 1536-well plates using a Multidrop Combi (ThermoFisher Scientific, Waltham, MA) dispenser. After the assay plates were incubated at 37 C and 5% CO2 for an overnight, 23 nL of compounds dissolved in DMSO, positive controls or DMSO only was transferred to the assay plate by a Pintool station (Kalypsys, San Diego, CA). The assay plates were incubated at 37 C and 5% CO2 for 5 hr. One uL of LiveBLAzer B/G FRET substrate (Life Technologies) was added using a Flying Reagent Dispenser (Aurora Discovery, San Diego, CA) and the plates were incubated at room temperature for 2 hr. Fluorescence intensity (405 nm excitation, 460 nm and 530 nm emissions) was measured using an Envision plate reader (PerkinElmer, Shelton, CT).
In the case of `CCCCCC(C)OC(=O)COc1ccc(Cl)c2cccnc12` (stereo not given), the Potency is reported as “inactive”.
In the case of `[Cl][Pt-2]([Cl])([Cl])[Cl]`, the Potency is reported as “inactive”.
With `CN1CCN2c3ccccc3Cc3ccccc3C2C1` (stereo not given) the Potency was “inactive”.
With `O=S(=O)(O)c1ccc(Nc2nc(Nc3ccc(/C=C/c4ccc(Nc5nc(Nc6ccc(S(=O)(=O)O)cc6)nc(N(CCO)CCO)n5)cc4S(=O)(=O)O)c(S(=O)(=O)O)c3)nc(N(CCO)CCO)n2)cc1` the Potency was 37.1 µM (active).
For `CCCCN(CCCC)CC(O)c1cc(Cl)cc2c1-c1ccc(Cl)cc1/C2=C/c1ccc(Cl)cc1` (stereo not given), the Potency was “inactive”.
With `S=C([S-])NCCNC(=S)[S-].S=C([S-])NCCNC(=S)[S-].[Mn+2].[Zn+2]` the Potency was “inactive”.
With `O=C(O)c1cccc(C(F)(F)F)c1` the Potency was “inactive”.
For `CCCC(=O)OCCc1ccccc1`, the Potency was “inactive”.
For `FC(F)(F)c1cccc(Cl)c1`, the Potency was “inactive”.
In the case of `CC(C)(C)NSc1nc2ccccc2s1`, the Potency is reported as “inactive”.
For `O=c1[nH]c(=O)n([C@H]2C[C@H](O)[C@@H](CO)O2)cc1F`, the Potency was “inactive”.
In the case of `C=CC(=O)Nc1cc2c(Nc3ccc(F)c(Cl)c3)ncnc2cc1OCCCN1CCOCC1`, the Potency is reported as “inactive”.
For `Cc1nc2n(c(=O)c1CCN1CCC(c3noc4cc(F)ccc34)CC1)CCCC2`, the Potency was “inactive”.
In the case of `c1ccc(C(O[C@@H]2CCCN(CCc3ccc4c(c3)OCO4)C2)c2ccccc2)cc1`, the Potency is reported as “inactive”.
In the case of `CC1(C)[C@@H](O)CC[C@]2(C)[C@H]3C(=O)C=C4[C@@H]5C[C@@](C)(C(=O)O)CC[C@]5(C)CC[C@@]4(C)[C@]3(C)CC[C@@H]12`, the Potency is reported as “inactive”.
In the case of `CC(CCc1ccccc1)NCC(O)c1ccc(O)c(C(N)=O)c1` (stereo not given), the Potency is reported as “inactive”.
In the case of `[Cu+]`, the Potency is reported as “inactive”.
In the case of `CC(N=C(NC#N)Nc1ccncc1)C(C)(C)C` (stereo not given), the Potency is reported as “inactive”.
With `O=C(Nc1ccc2c(O)c(N=Nc3ccc(N=Nc4ccc(S(=O)(=O)O)cc4)cc3)c(S(=O)(=O)O)cc2c1)c1ccccc1` the Potency was “inactive”.
In the case of `NC(=S)NC(N)=S`, the Potency is reported as “inactive”.
For `O=C(O)c1ccc2cc(C(=O)O)ccc2c1`, the Potency was “inactive”.
For `O=C(O)CCN(C1(C(=O)NO)CCCC1)S(=O)(=O)c1ccc(Oc2ccc(F)cc2)cc1`, the Potency was “inactive”.
In the case of `O=S(=O)(O)c1ccc(N=Nc2c(O)ccc3ccccc23)cc1`, the Potency is reported as “inactive”.
For `COC(=O)c1ccccc1OC`, the Potency was “inactive”.
In the case of `CCCCCCOC(=O)C(C)CC` (stereo not given), the Potency is reported as “inactive”.
`O=C(O)O` gave an activation of -2.74% [at 6.95 µM].
With `CC1=Nc2ccccc2C1(C)C` the Potency was “inactive”.
In the case of `CCC(C)[O-].CCC(C)[O-].CCOC(=O)/C=C(/C)[O-].[Al+3]`, the Potency is reported as “inactive”.
With `CC(C)(C)C1CCC(=O)CC1` the Potency was “inactive”.
With `Cc1ccc(O)c(O)c1` the Potency was “inactive”.
In the case of `CCc1ccc(Br)cc1`, the Potency is reported as “inactive”.
For `CCCCCCCC/C=C\CCCCCCCCN`, the Potency was “inactive”.
For `COc1c(C)c2c(c(O)c1C/C=C(\C)CCC(=O)OCCN1CCOCC1)C(=O)OC2`, the Potency was “inactive”.
With `O=C1CCc2ccc(OCCCCN3CCN(c4cccc(Cl)c4Cl)CC3)cc2N1` the Potency was “inactive”.
For `CC/C=C\CCCCCO`, the Potency was “inactive”.
With `Cc1cccc(C)c1NC(=O)c1ccc(N)cc1` the Potency was “inactive”.
In the case of `CC(C)CCOC(=O)/C=C/c1ccccc1`, the Potency is reported as “inactive”.
For `CCO[Si](OCC)(OCC)OCC`, the Potency was “inactive”.
For `CC1=CCC(=C(C)C)CC1`, the Potency was “inactive”.
For `COC1=C(OC)C(=O)C(CCCCCCCCCCO)=C(C)C1=O`, the Potency was “inactive”.
